AMA1 RON2 block: disrupts binding of P. falciparum AMA1 to RON2 | AlphaScreen AMA1-biotinylated RON2 peptide binding | Potency, µM (doses to about 58.2 µM), most hits filed as inhibitors | 360,000 tested, 0.2% active | AID 720542; further: nearly all actives have a fitted effect of over 45% in size
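AMA1 (3D7) with his tag at 25 nM final met compounds first, then biotinylated RON2 peptide at 25 nM; detection used donor plus acceptor beads, 10 µg/mL apiece, read by AlphaScreen after 30 min at room temperature.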
NS1 inh: inhibitors of influenza NS1 protein function | Potency, µM (series often up to 46.1 µM) | 270,000 tested, 0.4% active; calls by dose curve; further: actives are rising curves; nearly all actives have a fitted effect of over 50% in size
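Compounds were scored for reversing the slow growth caused by influenza A NS1 in S. cerevisiae, measured by optical density at 600 nm. Assay medium contained 2% galactose at pH 6.0; NS1-free yeast of the same strain were the positive control.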
Tb PYK inh: inhibitors of Trypanosoma brucei pyruvate kinase. Potency, µM (top dose mostly 76.8 µM), most hits filed as inhibitors. TbPYK enzyme, Kinase-Glo Plus ATP luminescence, 45 min. AID 624173. 410,000 tested, 0.12% active. Q57TT1; further: nearly all actives have a fitted effect of over 50% in size
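Luminescent Kinase-Glo Plus end-point after 45 min room-temperature reaction of T. brucei pyruvate kinase started with 130 uM ADP (final). Buffer TEA 50 mM pH 7.2 with KCl, MgCl2, BSA, Tween-20; titration-based qHTS with fitted concentration-effect curves.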
Giardia FBPA inh: Giardia lamblia aldolase inhibition; A8B2U2; purified Giardia FBPA; Potency, µM (highest dose often 59.6 µM), actives largely listed as inhibitors; 290,000 tested, 0.71% active; AID 2451; further: nearly all actives have a fitted effect of over 55% in size
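Giardia FBPA (40 nM reagent) was preincubated 10 min at RT with compound (up to 57.5 uM final), then substrate plus GAPDH/TPI/NAD/arsenate coupling system with diaphorase/resazurin was added; resorufin fluorescence (525/598 nm) was read after 20 min.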
LmPK inhibitor: blocks Leishmania mexicana pyruvate kinase activity. Q27686. purified LmPK, Kinase-Glo ATP luminescence, 1 h. Potency, µM (series often up to 57.5 µM), usual class: inhibitors. 290,000 tested, 0.37% active. AID 1721
Target sequence (Q27686 whole entry, looked up): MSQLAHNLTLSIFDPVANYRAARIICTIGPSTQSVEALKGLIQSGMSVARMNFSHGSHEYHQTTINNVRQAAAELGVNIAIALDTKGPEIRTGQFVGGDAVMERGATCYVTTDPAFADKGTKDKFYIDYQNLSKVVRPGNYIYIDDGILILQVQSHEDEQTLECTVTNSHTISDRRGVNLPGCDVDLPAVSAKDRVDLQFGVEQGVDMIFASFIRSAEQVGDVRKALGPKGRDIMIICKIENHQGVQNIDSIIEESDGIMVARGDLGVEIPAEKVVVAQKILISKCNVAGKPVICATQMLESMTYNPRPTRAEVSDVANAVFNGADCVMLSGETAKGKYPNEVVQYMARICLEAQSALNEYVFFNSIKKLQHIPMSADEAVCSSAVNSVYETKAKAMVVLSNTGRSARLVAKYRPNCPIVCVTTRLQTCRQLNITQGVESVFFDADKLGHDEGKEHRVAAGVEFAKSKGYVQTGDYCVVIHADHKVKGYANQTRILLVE
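ATP generated from ADP (0.1 mM) and PEP (0.5 mM) by 0.1 nM LmPK over 1 h at room temperature (pH 7.2 imidazole buffer) was detected by coupled luciferase luminescence. Values were normalized to uninhibited and no-enzyme wells.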
Flu NS1 inh: validation of influenza NS1 protein function inhibitors | 1,400 tested, under 10 active | activity change, negative = inhibition, % at 32.9 µM | AID 492980 | influenza NS1 function cell assay, 15-point titration | shares compounds with NS1 inh; calls by dose curve
PR8 titer: reduces influenza A/PR/8/34 replication in MDCK cells. virus titer (log TCID50), log10 TCID50 at 5 µM. 95 tested, 30% active. shares compounds with NS1 inh. MDCK infected influenza A/PR/8/34, virus titer TCID50; active compounds read low. AID 504647; call rule not given here
Numbers stand for hits; . = inactive; ? = inconclusive; / = not tested or not shown; ! = not active in a repeat; [ ] = remark or other dose. An excerpt weighted towards active compounds, which were near 1.2% of everything screened. Unless noted, the call rests on the fitted dose curve; in most records, active means well fitted curve in the direction sought with a large enough effect; inconclusive means small, poorly fitted or top-dose-only effect, or another doubt; inactive means no such curve, though single readings can be large; an effect the other way counts as inactive or inconclusive.

SMILES	AMA1 RON2 block	NS1 inh	Tb PYK inh	Giardia FBPA inh	LmPK inhibitor	Flu NS1 inh	others
COCCN1CCn2c(nc3cc(NC(=O)c4ccc(OC)cc4)ccc32)C1	.	12.6µM	.	.	.	.	PR8 titer=.
O=C(C1CCCN(S(=O)(=O)c2cccs2)C1)N1CCN(c2cccc(Cl)c2)CC1 (stereo unspecified)	/	/	.	/	/	/
O=C(/C=C/c1ccc(Br)cc1)c1ccc(NC2=NCCCS2)cc1	.	?	.	.	.	?
COC(=O)[C@@]1(Cc2ccc(F)cc2)[C@H]2c3cc(C(=O)N4CCCC4)n(Cc4ccc(C(F)(F)F)nc4)c3C[C@H]2CN1C(=O)c1ccccc1	.	11µM	.	.	.	.
COc1ccccc1NC(=O)NCC1(N(C)C)CCCCC1	.	?	.	.	.	.
c1ccc(-c2nnc(CN3CCCc4ccccc43)o2)cc1	.	?	.	.	.	?
CNC(=S)N1N=C(c2ccc(C)cc2)CC1c1ccc(OC)cc1 (stereo unspecified)	.	.	.	.	.	/
C/C(CCc1ccc2c(c1)OCO2)=N\NC(=O)c1ccccc1	.	.	.	.	.	/
OC[C@@H]1[C@@H](c2ccc(F)cc2)C(c2ccc(F)cc2)=NN1c1ccccc1	/	/	/	.	/	/
CC1CCN(C(=O)CSc2nc3ccccc3c(=O)n2Cc2ccc3c(c2)OCO3)CC1	.	?	.	.	.	?
Cc1ccc2c(c1)C(c1ccccc1)N(C(=O)C(C)C)CC(=O)N2 (stereo unspecified)	.	?	.	.	.	.
Cc1ccc(-c2nnc(NCc3nc4ccccc4[nH]3)c3ccccc23)cc1S(=O)(=O)N(C)C	.	5.6µM	.	.	.	.	PR8 titer=7.5
CCCCn1c(SCC(=O)N2c3ccccc3Sc3ccccc32)nc2c1c(=O)n(C)c(=O)n2C	.	11µM	.	.	.	.
CCCCNC(=O)c1onc(CCl)c1C(=O)OC	.	1.1µM	.	.	.	.
Cc1ccc(S(=O)(=O)N(Cc2ccccc2)c2ccccc2C(=O)Nc2ccccc2C(=O)NCc2ccco2)cc1	.	7.9µM	.	.	.	.
COC(=O)N[C@@H](/C=C/c1ccccc1)[C@@H](C)[N+](=O)[O-]	/	/	/	.	/	/
CC(C)(C)C1CCc2onc(C(=O)Nc3ccc(F)cc3F)c2C1 (stereo unspecified)	.	?	.	.	.	?
CCOc1ccc(N2C(=O)/C(=C\c3ccccc3OC)S(=O)(=O)C2c2cccc([N+](=O)[O-])c2)cc1 (stereo unspecified)	.	11µM	.	.	.	.
CCS(=O)(=O)Nc1cc(-c2cn3ccc(C)cc3n2)ccc1C	/	/	.	/	/	/
COC(=O)CCCC(=O)N1CCCC(C(=O)c2ccc(OC)cc2C)C1 (stereo unspecified)	.	?	.	.	.	.
COc1ccc2c3c1OC1C(O)C=CC4[C@@H](C2)NCC[C@]314 (stereo partly specified)	/	/	.	/	/	/
Cc1cc2nc(-c3ccc(SCC(=O)Nc4ccc5c(c4)OCCO5)nc3)[nH]c2cc1C	.	1.3µM	.	.	.	.
COc1ccc(NC2=CC(=O)CC(c3ccccc3)C2)cc1 (stereo unspecified)	.	.	.	.	.	/
COc1ccc(C(C)=O)cc1COc1cccnc1[N+](=O)[O-]	.	?	.	.	.	.
N#CC1=C(N)NC(SCC(=O)O)=C(C#N)C12CCCC2	.	2.2µM	.	.	.	.
SMILES	AMA1 RON2 block	NS1 inh	Tb PYK inh	Giardia FBPA inh	LmPK inhibitor	Flu NS1 inh	others
CC1(C)N=C(N)NC(Nc2ccc(Br)cc2)=N1	.	7.9µM	.	.	.	.
Cc1nn(-c2ccccc2)c2sc(-c3n[nH]c(=S)o3)cc12	.	2.5µM	.	.	.	?
COc1ccccc1-c1oc2ccccc2c(=O)c1OC	/	/	/	.	/	/
CC(C)C[C@H](NC(=O)c1nc[nH]c1C(=O)N[C@@H](CCCCNC(=O)OC(C)(C)C)C(=O)OC(C)(C)C)C(=O)OC(C)(C)C	.	.	.	.	.	/
c1ccc(CNc2ccc(N3CCOCC3)cc2)cc1	/	/	.	/	/	/
CN(c1ccc(C(=O)N2CCCCC2)cc1)S(C)(=O)=O	?	14µM	.	.	.	.
O=C1/C(=C/c2ccco2)SC(=S)N1CC1CCCO1 (stereo unspecified)	?	.	.	?	.	/
Nc1nc2c(nc(Sc3ccc(Cl)cc3)n2C2OC(CO)C(O)C2O)c(=O)[nH]1 (stereo unspecified)	/	/	/	.	/	/
c1ccc(CCNC2=NCCCS2)cc1	.	?	.	.	.	.
O=C(Cc1cc(=O)[nH][nH]1)N/N=C/C=C/c1ccccc1	.	5µM!	.	.	.	.
CC(=O)OCC(=O)[C@@]1(O)CCC2C3CCC4=CC(=O)CC[C@]4(C)C3=CC[C@@]21C (stereo partly specified)	/	/	.	/	/	/
CCOc1cc(/C=C2\SC(=Nc3ccccc3)N(c3ccccc3)C2=O)ccc1OCC(=O)O	.[11.6 µM]	?	.	.	.	.
N#Cc1c2ccc(OCC(N)=O)cc2n2ccccc12	.	/	.	?	.	/
Nc1cc(N)nc(SCC(=O)Nc2ccc3c(c2)OCCCO3)n1	.	1.8µM	.	.	.	.
COc1cccc(C=Nc2cc(C)cc(C)c2)c1O	.	.	.	.	.	/
COc1cccc([C@@H]2Oc3ccc(OC)cc3/C(=N/O[C@@H](C)CN3CCCc4nc(C)c(C)cc43)[C@@H]2O)c1	/	/	/	.[12.9 µM]	/	/
CC(=O)N1CCC(N(Cc2ccco2)C(=O)Nc2ccc(Br)cc2F)CC1	/	/	.	/	/	/
COc1ccccc1CN1CCC(CNC(=O)c2cnn(-c3ccc(Cl)cc3)c2C2CCN(C(=O)OC(C)(C)C)CC2)CC1	/	/	.	/	/	/
CC(=O)[C@@]1(O)CC[C@H]2[C@@H]3C=C(Cl)C4=CC(=O)CC[C@]4(C)[C@H]3CC[C@@]21C	/	/	.	/	/	/
CCCn1c(=O)c2ccccc2n2c(=S)[nH]nc12	.	.	.	?	.	/
c1cc2c(cc1Nc1nc(-c3ccc4c(c3)OCO4)cs1)OCCO2	.	7.1µM	.	.	.	.
CN[C@@H]1CCc2[nH]c3ccc(C(N)=O)cc3c2C1	/	/	.	/	/	/
CCCC(=O)Nc1cccc2c1CCCC2	.	5.6µM	.	.	.	.
COc1ccc(NC(=O)c2cc(-c3ccco3)on2)c(OC)c1	.	?	.	.	.	.
CCN(CC)S(=O)(=O)c1cccc(NC(=O)C2SC(=Nc3ccc(C)cc3C)C(C(=O)NC(C)COC)=C2N)c1 (stereo unspecified)	.	13µM	.	.	.	.
